Compound activity (PubChem)
Only a sample is shown.
aSyn 5UTR act = Activators via SNCA 5'UTR binding, MLPCN | alpha-synuclein 5'UTR reporter, activators screen | activity score, % (tested at 7.5 µM), hits read low | hit rate 7.1% among 300,000 | AID 1814, 2009; in the data active = activity score below about -60%
Starred values were filed as active, the others as inactive.

SMILES	aSyn 5UTR act
Cc1ccc(C(=O)/C=C/c2c[nH]c3ccccc23)cc1	-237.2*
CCCCCn1cnc2c(sc3nc4c(cc32)CSC(C)(C)C4)c1=O	-129.6*
CCOc1ccc(OCc2cccc(C(=O)N/N=C/c3cccnc3)c2)cc1	87.0
CSC(C(=O)c1cc2ccccc2o1)c1ccccc1 (configuration not stated)	-88.2*
Oc1ccccc1-c1nnc(SCCN2CCOCC2)n1Cc1ccccc1	80.7
Cc1sc2ncnc(N/N=C/c3cccc(O)c3)c2c1C	-74.8*
Cc1cccc(NC(=O)CSc2nc(C)c(CC(=O)c3ccc(Br)cc3)c(C)c2C#N)c1C	49.1
c1cncc(-c2noc(-c3cccc4ccccc34)n2)c1	-225.5*
CCN(CC)c1ccc(/C=N/NC(=O)Nc2ccccc2)cc1	-149.6*
C[C@H](NC(N)=O)C(=O)Nc1ccc(OCc2ccccc2)cc1	-92.1*
COc1ccc(Cl)cc1-c1nc(-c2ccc(Br)o2)no1	-123.0*
CCc1nnc(NC(=O)CSc2ccc(-c3nc4ccc(C)cc4[nH]3)cn2)s1	-159.2*
CN1c2ccsc2/C(=N/Nc2ccccc2)CS1(=O)=O	-122.8*
C=CCSc1nnc2c(n1)[nH]c1c(C)cccc12	-157.6*
Cc1c(C(=O)Nc2cccc([N+](=O)[O-])c2)cnn1-c1ccccc1	-137.1*
O=C(NCc1cccnc1)Nc1ccc2c(c1)OCO2	-63.2*
CC(=O)N(Cc1ccco1)c1nc(C(=O)Nc2ccc(Cl)cc2)c(C)s1	-104.8*
CS(=O)(=O)Nc1ccc(C(=O)Nc2ccc3ccccc3c2)cc1	-213.6*
Nc1ccccc1-c1nc2ccccc2[nH]c1=O	-141.1*
O=C(N/N=C/c1ccc2c(c1)OCO2)c1ccc(Br)o1	-250.0*
O=C(Nc1cccc(O)c1)c1ccc(C(F)(F)F)cc1	-166.0*
Cc1ccc(NC(=O)CNC(=O)c2ccco2)cc1	-120.0*
Cn1c(NCc2ccccc2O)nc2ccccc21	-271.9*
OCCCCNc1cccc2ccccc12	-63.7*
O=C(NCC(=O)N1CCCCCC1)c1ccc(Cl)cc1	-65.4*
SMILES	aSyn 5UTR act
C[C@H](NC(=O)[C@@H]1Cc2ccccc2CN1)C(=O)Nc1ccc2c(c1)OCCO2	-64.7*
O=c1c(O)c(-c2ccc(O)c(O)c2)oc2cc(O)cc(O)c12	-108.6*
O=C(CSc1ccccn1)Nc1nc2ccccc2s1	-62.6*
Brc1ccccc1-c1nnc(-c2cccnc2)o1	-106.5*
O=C(/C=C/c1ccc2c(c1)OCO2)Nc1nc2ccc(F)cc2s1	-109.9*
CCCOc1ccc(C(=O)NNC(=S)NC(C)=O)cc1	67.7
COc1ccccc1C1N=C(c2ccccc2C)NO1 (configuration not stated)	-120.4*
Nc1nc(NC(=O)c2ccccc2)nn1-c1ccccc1	-71.2*
Cc1cc(NCCCn2ccnc2)n2ncc(-c3ccc(Cl)cc3)c2n1	59.8
O=C(CSc1nnc(-c2ccccc2)o1)Nc1ccccc1F	73.7
COc1ccc(NC(=O)Nc2nc3ccccc3s2)cc1	-149.8*
COc1ccccc1-c1ccc(=O)n(CC(=O)NCc2cccs2)n1	-73.4*
CCCCCCCCCn1c2c(c(=N)c3c1CCC3)CCCC2	90.1
CN1c2ccsc2/C(=N/Nc2ccc(F)cc2)CS1(=O)=O	-187.0*
CCc1ccc(C(=O)Cc2cc3cccc(OC)c3oc2=O)cc1	-104.7*
Cc1ccc(-c2cc(C(=O)NCc3cccs3)no2)cc1	-122.3*
O=C(CCc1ccccc1)Nc1ccccc1F	-135.3*
COc1ccc(O)c(/C=N/Nc2nc3ccccc3[nH]2)c1	-81.2*
CCOC(=O)Cc1cc(-c2ccc(OC)cc2)nc2ccc3ccccc3c12	-117.1*
O=C1/C(=C/c2ccccc2[N+](=O)[O-])COc2ccccc21	-113.6*
CC(=O)N(C)c1ccc(N=NC2C(=O)N(C(N)=S)N=C2C)cc1 (configuration not stated)	-92.9*
Cc1ccc(N=Nc2c(C)[nH]n(-c3ccccc3)c2=O)c(C)c1	-78.2*
O=C(Nc1nccs1)c1csc2c1CCCC2	-128.9*
CCN(CC)c1ccc(/C=N/NC(=O)c2ccccn2)cc1	-125.3*
O=C1C=C(c2cccs2)C[C@H](c2ccccc2)[C@H]1n1nnc([N+](=O)[O-])n1	71.2
SMILES	aSyn 5UTR act
Oc1ccc(/C=N/Nc2ccc3ccccc3c2)c(O)c1	-134.5*
O=C(Nc1nc(=O)c2ccccc2s1)c1ccc(F)cc1	-264.2*
CS(=O)(=O)Nc1ccc(C(=O)NCCC2=CCCCC2)cc1	-109.3*
CCn1c2ccccc2c2cc(NC(=O)c3cccc(OC)c3)ccc21	-179.7*
COCC1CCN(C(=O)c2ccc3oc(CCCc4ccccc4)nc3c2)C1 (configuration not stated)	-95.3*
CC(C)(C)Cc1nnc(NC(=O)c2ccc([N+](=O)[O-])cc2)s1	-77.3*
Cn1ccc(NC(=O)Nc2ccc(Cl)cc2Cl)n1	-112.5*
O=C(CN1CCOCC1)Nc1ccc(-c2nc3ccccc3[nH]2)cc1	-110.6*
O=C(/C=C/N1CCOCC1)c1cc2ccccc2o1	-82.4*
CC(C)C(=O)Nc1cccc(NC(=S)NC(=O)c2ccc(Cl)cc2)c1	-120.4*
O=C(NCc1cccs1)c1cc(-c2cccc(Cl)c2)on1	-76.6*
